Screening results (PubChem BioAssay)
MCF10A rereplic: induces DNA re-replication in MCF 10a normal breast cells; MCF 10A DNA re-replication, Hoechst nuclear intensity, 48 h; Potency, µM (series often up to 46.1 µM), for inactives: at the highest dose activity, positive = re-replication, most hits filed as activators; actives 2.9% (n = 350,000); note: % of control where 0% means no effect; nearly all actives have a fitted effect of over 50% in size
KB-3-1 tox: KB-3-1 parental cell cytotoxicity. Potency, µM (titrated, usually from 46.1 µM), actives largely listed as cytotoxic. KB-3-1 viability, CellTiter-Glo ATP luminescence, 72 h. actives 1.4% (n = 400,000); note: % is set by controls: 0 for no effect and ±100 for the full control effect; nearly all actives have a fitted effect of over 60% in size
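Viability of parental KB-3-1 cells, measured by CellTiter-Glo luminescence, followed a 72 h incubation at 37 °C with pinned compounds in phenol-red-free DMEM containing 10% FBS.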
KB-V1 cytotox: KB-V1 MDR subline cytotoxicity | actives 3.4% (n = 400,000) | KB-V1 MDR cells viability, CellTiter-Glo, 72 h | Potency, µM (titrated, usually from 46.1 µM), most hits filed as cytotoxic; note: % is set by controls: 0 for no effect and ±100 for the full control effect; nearly all actives have a fitted effect of over 60% in size
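Drug-selected KB-V1 cells, grown in DMEM lacking phenol red with 10% FBS, receive compound titrations; after three days at 37 degrees C, surviving cell ATP is quantified by CellTiter-Glo luminescence and responses normalized and curve-fitted.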
ELG1 repair inh: inhibitors of ELG1-dependent DNA repair in HEK293T cells; actives 2.3% (n = 330,000); HEK293T ELG1-luciferase reporter, luminescence, 16 h; DNA damage induced by 5-fluorouridine; Potency, µM (titrated, usually from 46.1 µM), for inactives: at the highest dose activity change, negative = inhibition, usual class: inhibitors; AID 504467; note: % is set by controls: 0 for no effect and ±100 for the full control effect; nearly all actives have a fitted effect of over 55% in size
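Cells (2,000 per well) received 5-fluorouridine plus test compound or DMSO and were incubated 16 hr at 37 °C, 5% CO2. Luciferase activity was read by luminescence 30 min after ONE-Glo addition; signal suppression marked inhibition of damage-induced ELG1 function.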
SW480 rerep: induces DNA re-replication in SW480 colon adenocarcinoma cells. SW480 DNA re-replication, Hoechst DNA content imaging, 48 h. actives 1.8% (n = 340,000). Potency, µM (titrated, usually from 46.1 µM), without a hit: at the top dose re-replication activation, most hits filed as activators. AID 624297; note: % of control where 0% means no effect; nearly all actives have a fitted effect of over 55% in size
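Quantitative HTS format with DMSO vehicle controls; 48 hr drug incubation at 37 C, then 40 min Hoechst staining and scanning imager measurement at 405 nm excitation.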
The depositor's hits bear a star; i = inactive; ? = inconclusive; nt = no result shown; [ ] = another dose, or the depositor's remark. This is a sample that favours compounds with a hit; in the whole collection about 8.1% have one here. Calls come from the whole dose curve; as a rule, active = well fitted curve in the direction sought with a large enough effect; inconclusive = small, poorly fitted or top-dose-only effect, or another doubt; inactive = no such curve, though single readings can be large; an effect the other way counts as inactive or inconclusive. Potency is the fitted concentration of half-maximal effect.

SMILES	MCF10A rereplic	KB-3-1 tox	KB-V1 cytotox	ELG1 repair inh	SW480 rerep
CCN(CC)c1ccc(NC(=O)c2sc3nc4c(cc3c2N)CN(C)CC4)cc1	nt	i	i	nt	nt
c1ccc2cnccc2c1	nt	i	i	nt	nt
CCCCNc1c(-c2ccc(OC)c(SC(C)CC)c2)nc2ccc(Cl)cn12 (stereo not given)	21µM*	i	i	-20%	11%
Cn1cc(S(=O)(=O)N2CCCCCC2)cc1C(=O)N1CCN(c2cccc(Cl)c2)CC1	nt	i	i	nt	nt
CC1=NOC(=O)/C1=C\c1ccc(-c2cccc(Cl)c2)o1	16µM*	i	?	?	?
CCOC(=O)[C@]12CCC=C1N(Cc1ccc3c(c1)OCO3)C(=O)[C@H](CC(=O)NCc1ccc(C)o1)C2	nt	i	?	nt	nt
CC(=O)c1c(C)[nH]c(C(=O)OCC(=O)Nc2ccccc2Cl)c1C	7%	21µM*	4.6µM*	8.2µM*	0%
CCOc1ccccc1NC(=O)Nc1ccccn1	1%	i	?	3%	-1%
Cc1ccc(S(=O)(=O)N2CCN(S(=O)(=O)N3CCC(C)CC3)CC2)cc1C	18µM*	i	i	-2%	2%
CC(C)c1ccc2oc(-c3ccc(NC(=O)c4cccc(Br)c4)cc3)nc2c1	nt	i	i	nt	nt
Cn1cc([N+](=O)[O-])c(C(=O)Nc2ccc(C(=O)N3CCCCC3)cc2)n1	21µM*	23µM*	?	2%	15µM*
O=c1[nH]c(-c2ccccn2)nc(C(F)(F)F)c1Br	18µM*	?	i	9%	10µM*
CC(=O)Nc1cccc(-c2ccnc3c2CC(C)(C(=O)NCC2CC2)O3)c1 (stereo not given)	nt	12µM*	i	nt	nt
CCCNC(=O)c1ccc2c(c1)ncn2-c1ccccc1OC	3%	i	i	?	-6%
COc1ccc(NC(C)C(=O)Nc2ccc(C(C)(C)C)cc2)cc1Cl (stereo not given)	16µM*	i	i	16%	12%
COc1cccc(CSc2nc3sc(C)c(C)c3c(=O)n2Cc2ccco2)c1	?	i	i	-1%	13%
CC(=O)c1c(C)[nH]c(C(=O)Nc2cccc(C(F)(F)F)c2)c1C	4%	?	13µM*	?	9%
NNC(=O)c1cc2sccc2s1	3.7µM*	?	?	?	13µM*
CCN(CC)Cc1c(O)c(Cl)cc2c(C)c(C)c(=O)oc12	?	i	i	19%	-24%
CCOC(=O)CC1(C)Oc2cc(Cl)ccc2N1S(=O)(=O)c1ccc(C)cc1 (stereo not given)	nt	18µM*	?	nt	nt
CC1(C(=O)NC2CCCC2)CCC(=O)N1CCOc1ccccc1 (stereo not given)	nt	i	i	nt	nt
CCOC(=O)[C@]12CCCC=C1N(Cc1ccccc1)C(=O)[C@H](CC(=O)NCCc1ccccc1OC)C2	nt	i	?	nt	nt
CNC(C)C#Cc1ccc2sc3cccc(OC)c3c(=O)c2c1 (stereo not given)	?	i	i	?	7.3µM*
Cc1ccc(N(Cc2ccc(C(=O)NCCSc3ccccn3)cc2)S(C)(=O)=O)cc1C	3%	i	21µM*	9.2µM*	1%
COc1cc(-c2nnc(-c3ccccc3)o2)cc(OC)c1OC	23%	i	9.2µM*	23µM*	-3%
SMILES	MCF10A rereplic	KB-3-1 tox	KB-V1 cytotox	ELG1 repair inh	SW480 rerep
CN(C)S(=O)(=O)c1cc(NC(=O)CSc2nn(-c3ccc(Cl)cc3)c(=S)s2)ccc1Cl	7%	?	16µM*	?	16%
CCn1c(SCC(=O)NC2CC2)nnc1-c1ccc(OC)cc1	-2%	i	i	-11%	-6%
Cc1ccc(OCC(=O)NCC(=O)OCc2cc(=O)n3nc(CC(C)C)sc3n2)cc1	nt	i	i	nt	nt
CCN(CC(=O)Nc1ccc(NC(C)=O)cc1)C(=O)c1cc(-c2ccccc2Cl)nc2ccccc12	16%	?	i	nt	13%
O=C1/C(=C/c2ccccc2)CN(C(=O)CCN2CCOCC2)C/C1=C\c1ccccc1	2.3µM*	i	?	nt	?
O=C(/C=C/c1ccccc1Cl)c1ccccc(=O)c1O	10µM*	21µM*	18µM*	?	12µM*
CCc1ccc(C(=O)CSc2nnc(C3CC3)n2C2CC2)cc1	15%	i	12µM*	?	-3%
O=C(NCc1ccco1)C(c1ccccc1)N(Cc1ccccc1)C(=O)Cn1nnc2ccccc21 (stereo not given)	0%	i	?	18µM*	-3%
COc1ccc(CC(=O)c2ccc(OC)c(OC)c2C)cc1OC	0%	6.5µM*	2.3µM*	2%	?
COc1ccc(-c2sc3cc(OC)c(OC)cc3c2-c2ccc(O)cc2)cc1	?	i	i	?	21µM*
O=C(CN1CCN(Cc2ccc(Cl)cc2)CC1)N/N=C/c1ccccc1F	2%	i	?	0%	20%
O=Cc1cn(-c2ccccc2)nc1-c1ccc2c(c1)OCCO2	16%	i	i	?	?
Cc1cc(C)c2nc(N(Cc3cccnc3)C(=O)CCOc3ccccc3)sc2c1	nt	i	i	nt	nt
Cc1c(C(=O)NCc2ccc(Cl)c(Cl)c2)sc(=O)n1Cc1cccc(F)c1	nt	i	?	nt	nt
O=C(c1ccco1)N1CCN(C(=O)c2cc3sccc3n2Cc2ccccc2)CC1	-6%	?	2.1µM*	-4%	-2%
CNc1cncc(-c2ccc(OC)c(OC)c2)n1	nt	i	i	nt	nt
O=C(O)c1ccc(/C=C(\c2nc3ccccc3[nH]2)c2nc3ccccc3s2)cc1	?	?	i	?	12µM*
COc1ccc(N2C(=O)CSC23C(=O)N(CC(=O)Nc2ccccc2F)c2ccccc23)cc1 (stereo not given)	nt	i	?	nt	nt
Cc1cc(=O)[nH]c2ccc(O)cc12	nt	i	i	nt	nt
CCC/C=N/NC(=O)c1ccccc1O	-3%	i	?	14%	4%
CC(C)CCOP(=O)(c1ccc(N(C)C)cc1)C(O)c1ccccc1F (stereo not given)	3%	i	15µM*	?	11%
N#Cc1ccc(CSc2nnc(Cc3cccs3)n2Cc2ccco2)cc1	-13%	i	?	-1%	-2%
Cc1cc(C)c(C#N)c(SCc2ccccc2)n1	-1%	i	i	?	-2%
COc1ccc(O)c(/C=N/NC(=O)c2ccc(OCc3cccc(Br)c3)cc2)c1	?	?	3.3µM*	3.7µM*	4.1µM*
CCOc1ccc(N2C(=O)C3C(c4ccc(OC)cc4OC)NC(CCSC)(C(=O)OC)C3C2=O)cc1 (stereo not given)	-17%	i	i	?	-6%[1.84 µM]
CC(C)OCCCNC(=O)CN1C(=O)COc2ccc(S(=O)(=O)N3CCOCC3)cc21	nt	i	i	nt	nt
